Compound activity deposited in PubChem by National Center for Advancing Translational Sciences (NCATS).
Pf growth 48h: P. falciparum growth inhibition at 48 hours (one generation) | P. falciparum luciferase growth in erythrocytes, 48 h | Potency, µM (highest dose often 28.7 µM), actives largely listed as inhibitors | actives 5.9% (n = 310,000)
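Cell-based growth assay: transgenic P. falciparum expressing firefly luciferase, cultured in red cells within RPMI 1640 containing 0.5% w/v Albumax, 24 mM bicarbonate and gentamycin. A drop in luciferase activity indicates inhibition.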
Sm TGR block: inhibitors of Schistosoma mansoni thioredoxin glutathione reductase; Potency, µM (series often up to 114 µM), actives largely listed as inhibitors; purified TGR, DTNB reduction, TNB absorbance 405 nm; actives 3% (n = 360,000); note: nearly all actives have a fitted effect of over 60% in size
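First, TGR (20 nM dispensed) and NADPH were mixed with compound. Second, a 15 min room-temperature incubation followed. Third, further NADPH and then DTNB were added to start the reaction. Finally, TNB absorbance was monitored kinetically.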
SARS PLpro yeast: inhibitors of SARS-CoV papain-like protease in yeast; AID 485353; Potency, µM (titrated, usually from 32.9 µM), actives largely listed as activators; S. cerevisiae expressing SARS-CoV PLpro, growth rescue; actives 0.19% (n = 330,000); calls by dose curve; note: nearly all actives have a fitted effect of over 55% in size
Pf growth 96h: P. falciparum growth inhibition at 96 hours | actives 6.9% (n = 320,000) | P. falciparum luciferase reporter growth, 96 h | AID 504834 | Potency, µM (doses to about 28.7 µM), most hits filed as inhibitors
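P. falciparum expressing integrated firefly luciferase, in erythrocytes at 2% hematocrit, 0.05% parasitemia, incubated with compounds 96 h at 37 C, 5% CO2. Growth inhibition read as loss of luminescence; two-generation exposure targets delayed-death apicoplast inhibitors.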
Hits are given with their value; n = inactive; u = inconclusive; x = not tested or not shown. This is a sample that favours compounds with a hit; in the whole collection about 12% have one here. Unless noted, calls come from the whole dose curve; as a rule, active = well fitted curve in the direction sought with a large enough effect; inconclusive = small, poorly fitted or top-dose-only effect, or another doubt; inactive = no such curve, though single readings can be large; an effect the other way counts as inactive or inconclusive.

SMILES	Pf growth 48h	Sm TGR block	SARS PLpro yeast	Pf growth 96h
O=C(O)c1cnn2c(C(F)(F)F)cc(-c3ccco3)nc12	n	u	n	n
COc1ccccc1NC(=O)NNC(=O)CCN1CCOCC1	u	n	n	n
CCCCN(CC)C(=O)Cn1nc(C)c2c(C)n(-c3ccccc3)nc2c1=O	x	n	x	x
Cc1cccc(/C=C2/SC(=O)N(Cc3ccccc3)C2=O)n1	x	n	n	2.62µM
CCOc1ccc2c(c1)-c1c(ssc1=S)C(C)(C)N2C(=O)c1ccco1	2.33µM	n	n	1.31µM
CC(C)(C)c1ccc(Cn2nnc3c(=O)[nH]c(C4CCCN(C(=O)Cc5cccs5)C4)nc32)cc1 (configuration not stated)	u	n	n	5.2µM
Cc1ccc(-n2nnc(C(=O)Nc3cc(F)ccc3F)c2C)cc1F	x	n	x	x
COc1ccc(-c2[nH]c(-c3cccc(OC)c3)nc2SCC(=O)NC2CCCC2)cc1	n	n	n	3.29µM
CC1=C/C(=N\OS(=O)(=O)c2ccccc2)C(C(C)C)=CC1=O	u	u	n	n
Cc1ccc(Cn2c(=N)c(C(=O)NC3CCCC3)cc3c(=O)n4ccccc4nc32)cc1	u	n	n	u
O=C(CN1CCN(C(C(=O)Nc2ccc(F)cc2)c2ccccc2)CC1)NC1CC1 (configuration not stated)	u	n	n	15µM
COc1ccc(C(=O)/C=C/c2ccc(OCc3ccccc3)cc2)cc1CSCC(=O)O	n	n	n	n
CCN(CC(=O)NCc1cccs1)C(=O)c1ccc([N+](=O)[O-])o1	u	44.7µM	n	u
O=C(NCCc1csc(-c2cccc(F)c2)n1)c1ccccc1C(F)(F)F	x	n	x	x
Cc1ccc(C(=O)NCc2ccc(N3CCN(C(=O)OC(C)(C)C)CC3)cc2)cc1	n	n	n	n
O=C(CN1CCCC1)Nc1ccc(-c2nc3cc(NC(=O)CN4CCCC4)ccc3o2)cc1	2.3µM	n	n	u
COc1ccccc1NC(=O)C1=C(C)Nc2ncnn2C1c1ccc[nH]1 (configuration not stated)	x	40µM	x	x
COc1ccc(NC(=S)NCc2ccc3c(c2)OCO3)cc1	n	n	n	1.7µM
CN1CCN(c2ccc(NC(=S)NC(=O)/C=C/c3ccco3)cc2)CC1	u	50.1µM	n	n
CC(=O)N1CCOc2ccc(S(=O)(=O)N3CCC(C(=O)Nc4ccc(C)c(C)c4)CC3)cc21	n	n	n	u
O=C(Nc1cccc(Cl)c1)N(Cc1nc2ccccc2c(=O)[nH]1)C1CCCC1	n	n	n	n
CCN(CC(=O)Nc1ccc(NC(C)=O)cc1)C(=O)/C=C/c1ccc(S(=O)(=O)N2CCCCCC2)cc1	3.29µM	n	n	4.65µM
Nn1c(SCC(=O)Nc2ccccc2Oc2ccccc2)nnc1C1CC1	n	n	n	n
CCOC(OCC)P(=O)(c1ccccc1)c1ccccc1	n	n	n	11.7µM
N#Cc1ccc(/C=C\c2nccc3c2[nH]c2ccccc23)cc1	3.29µM	n	n	n
SMILES	Pf growth 48h	Sm TGR block	SARS PLpro yeast	Pf growth 96h
Cc1oc2c(c1C(=O)NCCO)CCCC2	x	n	n	0.013µM
CCCCN(c1ccccc1)S(=O)(=O)c1ccc2c(c1)CCN2C(=O)CCC(=O)O	u	n	n	9.3µM
Cc1ccc(-c2csc3ncn(Cc4ccc(C(=O)O)cc4)c(=O)c23)cc1C	n	n	n	12µM
Cn1sccc1=O	u	n	x	n
CCOc1ccc(NC(=O)c2sc3nc4n(c(=O)c3c2C)CCCC4)cc1	x	31.6µM	x	x
O=C(COc1ccc2c(-c3ccccc3)cc(=O)oc2c1)Nc1cccnc1	u	n	n	n
CC(C)n1ncc2c(C(=O)N3CCN(c4ccc(F)cc4)CC3)cc(-c3ccccc3)nc21	12µM	n	n	12µM
O=C(NCC(=O)N1CCOCC1)c1ccc(Cl)c(Cl)c1	x	x	n	x
CC[C@H](CO)Nc1nc(Nc2cccc(Cl)c2)c2ncn(C(C)C)c2n1	11.7µM	n	n	5.22µM
Cc1ccc(N2C(=O)NC(=O)C(CCc3ccccn3)(Cc3cccc(Cl)c3Cl)C2=O)cc1 (configuration not stated)	n	n	n	2.3µM
O=C(O)Cc1ccc(NC(=S)Nc2ccc(Br)cc2Cl)cc1	n	22.4µM	n	n
O=C(O)/C=C\C(=O)Nc1ccccc1N1CCN(c2ccccc2)CC1	n	11µM	n	u
CCOc1ccc(CNC(=O)C2CCCN(S(=O)(=O)c3ccc4c(ccn4C)c3)C2)cc1 (configuration not stated)	x	n	x	x
O=c1[nH]c(COc2ccc(Cl)cc2Br)nc2ccccc12	n	n	n	n
CC(=O)N1c2ccc(S(=O)(=O)N3CCC(C(=O)Nc4ccc(C)cn4)CC3)cc2CC1C (configuration not stated)	u	n	n	u
N#Cc1c(Nc2ccccc2)c(/C=N/N=C/c2ccccc2)c[nH]c1=O	n	n	n	u
CC1(c2ccccc2)CC(c2ccccc2)=Nc2ccccc2N1 (configuration not stated)	u	u	n	n
COC(=O)c1ccc(N2CCN(CC(=O)c3ccc(-c4ccccc4)cc3)CC2)c([N+](=O)[O-])c1	11.7µM	n	n	u
Cc1nn(CC(=O)Nc2ccc3c(c2)nc2n3CCOC2)c(=O)c2ccccc12	x	n	n	n
COc1ccc(-n2nc(C(=O)Nc3cc(C)ccn3)c3c4ccccc4n(C)c3c2=O)cc1Cl	x	n	x	x
CC(C)(C)c1ccc(Cn2nnc3c(=O)[nH]c(C4CCN(C(=O)c5ccco5)CC4)nc32)cc1	6.6µM	n	n	n
COc1ccc(OC)c(CN2CCC(Cc3ccccc3)CC2)c1	u	n	n	u
O=C(CCl)N1CCCC1c1ccc2c(c1)OCCO2 (configuration not stated)	u	3.5µM	n	u
CCc1nn2c(=O)cc(COC(=O)c3cccc(NC(=O)CCc4ccccc4)c3)nc2s1	x	n	x	x
Cn1c(=O)c2c(nc(CN3CCc4ccccc4C3)n2Cc2ccccc2)n(C)c1=O	13µM	n	n	12µM
SMILES	Pf growth 48h	Sm TGR block	SARS PLpro yeast	Pf growth 96h
O=C(c1cc([N+](=O)[O-])ccc1N1CCOCC1)N1CCN(c2ccc([N+](=O)[O-])cc2)CC1	u	n	n	9.3µM
Cc1ccc(C(=O)O)cc1NC(=S)NC(=O)C(c1ccccc1)c1ccccc1	n	56µM	n	u
Cc1ccc(Cl)cc1N(Cc1ccc(C(=O)NCc2cccnc2)cc1)S(=O)(=O)c1ccccc1	u	n	n	13µM
O=C(N/N=C/c1cccnc1)c1cccc(Br)c1	n	n	u	6.57µM
COc1ccc(NS(=O)(=O)c2ccc(C)c(C(=O)NC3CCN(Cc4ccccc4)CC3)c2)cc1	10µM	n	n	7.4µM
COC(=O)C1=C(C)N(Cc2ccccc2)C(=NCC(C)C)N[C@H]1c1cccc(F)c1	13µM	n	n	u
CCCCCC(=O)Nc1ccccc1N1CCN(c2ccccc2)CC1	u	n	n	n
